# From PubChem
# HCMV inh: human cytomegalovirus inhibition. HFF cells, HCMV-luciferase reporter, 72 h; hits give low values. 410,000 tested, 4.5% active. activity change, negative = inhibition, % at 57.5 µM. AID 1259415; in the data active = activity change below about -60%; inconclusive = no clear call, values can overlap the other calls; inactive = above about -39%
#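 Human foreskin fibroblasts infected with luciferase-reporter HCMV at MOI 1 PFU/cell, compounds at two doses. Luciferase measured 72 h post infection; normalized to buffer-only basal and Salinomycin (10uM) controls.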
# HCV inhibitor: inhibitors of hepatitis C virus infection | Huh7.5.1 HCVcc-Cre infection, luciferase reporter, 44 h | 340,000 tested, 3.4% active | Potency, µM (top dose mostly 41.8 µM), for inactives: at the highest dose activity change, negative = inhibition, most hits filed as inhibitors; note: potency is the fitted concentration of half-maximal effect
#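 1,000 cells/well; 4 h culture; + compound; + HCVcc-Cre (~0.5 moi); 44 h; luciferase substrate, RT 15 min; read 15 sec.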
# Giardia FBPA inh: inhibitors of Giardia lamblia fructose-1,6-bisphosphate aldolase | purified Giardia FBPA | 290,000 tested, 0.71% active | A8B2U2 | Potency, µM (titrated, usually from 59.6 µM), for the others: at the highest dose activity, negative = inhibition, usual class: inhibitors; note: potency is the fitted concentration of half-maximal effect; nearly all actives have a fitted effect of over 55% in size
# Target sequence (A8B2U2 whole entry, looked up): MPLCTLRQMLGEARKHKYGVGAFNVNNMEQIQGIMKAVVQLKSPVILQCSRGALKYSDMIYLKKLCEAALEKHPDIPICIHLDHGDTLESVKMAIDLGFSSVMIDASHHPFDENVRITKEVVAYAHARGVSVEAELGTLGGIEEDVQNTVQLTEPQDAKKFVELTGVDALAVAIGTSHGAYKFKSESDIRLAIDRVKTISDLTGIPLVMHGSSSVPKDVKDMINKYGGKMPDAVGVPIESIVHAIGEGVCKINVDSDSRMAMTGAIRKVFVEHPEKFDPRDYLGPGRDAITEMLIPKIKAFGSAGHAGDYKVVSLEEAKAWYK
#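 Giardia FBPA (40 nM reagent) was preincubated 10 min at RT with compound (up to 57.5 uM final), then substrate plus GAPDH/TPI/NAD/arsenate coupling system with diaphorase/resazurin was added; resorufin fluorescence (525/598 nm) was read after 20 min.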
# MARV entry inh: inhibitors of Marburg virus binding or cell entry; 300,000 tested, 1.8% active; Marburg virus pseudotyped entry inhibition, cell reporter; Potency, µM (doses to about 37.8 µM), for the others: at the highest dose activity change, negative = inhibition, usual class: inhibitors; calls by dose curve; tested in HEK293 cells; note: potency is the fitted concentration of half-maximal effect
# Lassa entry inh: inhibitors of Lassa virus binding or cell entry; Lassa virus pseudotype entry inhibition, cell reporter; AID 540256; 300,000 tested, 1.2% active; Potency, µM (highest dose often 37.9 µM), for the others: at the top dose activity change, negative = inhibition, most hits filed as inhibitors; calls by dose curve; tested in HEK293 cells; note: potency is the fitted concentration of half-maximal effect; nearly all actives have a fitted effect of over 50% in size
# FMDV inh: antivirals against foot and mouth disease virus; FMDV antiviral cell-based qHTS; Potency, µM (titrated, usually from 57.9 µM), for inactives: top-dose activity change, negative = inhibition, usual class: inhibitors; 410,000 tested, 1.2% active; AID 1159524; calls by dose curve; tested in HEK293T cells; note: read-out not given here; potency is the fitted concentration of half-maximal effect; nearly all actives have a fitted effect of over 45% in size
# The depositor's hits bear a star; ? = inconclusive; · = not tested or not shown; ! = not confirmed by another sample; [ ] = remark or other dose. Most compounds without a hit are left out; they make up all but 8.3% or so of the library. Unless noted, calls come from the whole dose curve; as a rule, active = well fitted curve in the direction sought with a large enough effect; inconclusive = small, poorly fitted or top-dose-only effect, or another doubt; inactive = no such curve, though single readings can be large; an effect the other way counts as inactive or inconclusive. % is set by controls: 0 for no effect and ±100 for the full control effect.
SMILES,HCMV inh,HCV inhibitor,Giardia FBPA inh,MARV entry inh,Lassa entry inh,FMDV inh
COc1ccc2cc(/C=N/NC(=O)c3ccc(CN(c4cccc(Cl)c4Cl)S(C)(=O)=O)cc3)c(Cl)nc2c1,37,-16%,1%,0.56µM*,?,?
Cc1ccc2nc(CSc3nc(C)nc4c3oc3ccccc34)[nH]c2c1,13,·,·,·,·,-29%
CN(c1ccccc1)S(=O)(=O)c1cccc(C(=O)N2CCN(c3ccccn3)CC2)c1,-15,-17%,-6%,-22%,?,40µM*
Cc1cc(C)n(-c2nc3ccccc3nc2Nc2ccc3[nH]c(=O)[nH]c3c2)n1,-14,11µM*,2%,-18%,7%,?
COc1ccc(C(CC(=O)N2CCCCC2)NC(=O)C(F)(F)F)cc1 (stereo unspecified),-9,15%,4%,5%[46.1 µM],-1%,1%
COC(=O)c1cc(C(=O)N2CCN(c3cccc(C)c3C)CC2)cc([N+](=O)[O-])c1,9,?,-5%,4.5µM*,-23%,-29%
CCOC(=O)c1cnn(-c2ccc(OC)cc2)c1C1CCN(C(=O)OC(C)(C)C)CC1,-10,·,·,?,?,-17%
O=C(CCc1c[nH]c2ccccc12)N1CCC(n2c(C3CCCO3)nc3cc(C(F)(F)F)ccc32)CC1 (stereo unspecified),·,·,·,·,·,-6%
CCc1ccccc1N(CC)C(=O)Cn1nc(Cc2ccncc2)c2ccccc2c1=O,-72*,·,·,?,-6%[46.1 µM],-10%
COc1cccc2c3c(c(C)nc12)CCN3c1ccccc1,-78*,?,5%,?,-26%,-23%
COc1ccccc1OCc1ccc(C(=O)Nc2ccncc2)o1,?,?,8%,?,?,14µM*
CCOC(=O)C1(C)C=C(Nc2cccc(C)c2)C(=O)N1c1ccccc1 (stereo unspecified),51,·,·,9%[46.1 µM],-5%[46.1 µM],-18%
CC(=O)OC1(C(C)=O)CCC2C3CC(C(F)(F)F)C4=CC(=O)CCC4(C)C3CCC21C (stereo unspecified),-29,?,·,8.9µM*,?,-6%
COc1ccc(NC(=O)Cn2cc(C(=O)c3ccco3)c3ccccc32)cc1,-2,3.5µM*,0%,0%,8%,5%
CC(C)C[C@@H]1COc2cc(NCCO)ccc2S(=O)(=O)N1,-7,·,·,·,·,·
Cc1ccc(C(=O)N2CCN(c3ncccn3)CC2)cc1,-5,5%,7%,·,·,-15%
CCCCn1nc(NC(=O)c2cccc(Cl)c2)c2cc3ccccc3nc21,5,·,·,8%[46.1 µM],3%[46.1 µM],-11%
COC(=O)c1nnc(C(=O)NCc2ccccc2)c2[nH]c3ccccc3c12,·,·,-1%,-15%[14.2 µM],·,·
COc1cc(C=c2c3ccccc3n3c2cc(-c2ccccc2)[n+]3C)cc(OC)c1OC,-101*,?,·,?,14µM*,?
CCc1nn(CC(=O)NCC(C)c2ccccc2)c(=O)c2cc3c(OC)cccc3n12 (stereo unspecified),11,·,·,2%[46.1 µM],·,-16%
Nc1nc2c(nc(Sc3ccc(Cl)cc3)n2C2OC(CO)C(O)C2O)c(=O)[nH]1 (stereo unspecified),·,·,1%,·,·,-13%
O=C(Nc1ccccc1)Nc1cccc(C(F)(F)F)c1,-34,?,2%,-6%[46.1 µM],-15%,5%
Cc1ccc(S(=O)(=O)N2CCN(CCNC(=O)C(=O)Nc3ccc(F)cc3)CC2)cc1,-67*,11%,-7%,?,1%,3%
CCOc1ccccc1CNC(=O)C1CCN(c2nnc(C)c3c(C)n(-c4ccc(C)cc4)nc23)CC1,-86*,11µM*,6%,·,-9%[46.1 µM],?
CCCCN(CC)CCCNC(=O)Nc1sc2nc3n(c(=O)c2c1C)CCC(C)CC3 (stereo unspecified),-37,·,·,10µM*,·,0%
SMILES,HCMV inh,HCV inhibitor,Giardia FBPA inh,MARV entry inh,Lassa entry inh,FMDV inh
COc1cc2c(cc1NC(=O)CN1C(=O)NC3(CCc4ccccc43)C1=O)oc1ccccc12 (stereo unspecified),-33,?,-8%,12µM*,?,0%
CCC(=O)NC(c1ccc([N+](=O)[O-])cc1)c1c(O)ccc2ccccc12 (stereo unspecified),-29,?,-10%,-25%,-15%,0%
COc1cc2c(cc1OC)C(COc1ccc3c(C)cc(=O)oc3c1)N(C(=O)c1cccc(C)c1)CC2 (stereo unspecified),11,·,·,0%[46.1 µM],-12%[46.1 µM],-11%
COC(=O)c1c(OCc2ccccn2)cc(=O)n2c1CCN(C(=O)c1cc(C(C)C)nn1C)CC2,·,·,·,·,·,1%
COc1cc(OC)cc(C(=O)Nc2cc(NC(=O)c3ccco3)ccc2OC)c1,-28,10µM*,-3%,0%[46.1 µM],-30%,-21%
COC(=O)c1ccc(NC(=O)Nc2ccc(F)cc2F)cc1,14,11µM*,0%,?,16%[46.1 µM],10%
COc1ccc(NC(=O)c2nc(S(=O)(=O)Cc3ccc(C)cc3)ncc2Cl)cc1,-97*,·,·,?,?,?
CCN(CC)C(=O)CSc1nc2c(sc(=S)n2-c2ccccc2)c(=O)n1-c1ccc(OC)c(OC)c1,-68*,?,-8%,·,·,-19%
Cc1cc(N/N=C/c2ccc(O)c(C)c2O)nc(-c2ccccc2O)n1,-103*,?,0%,?,?,-16%
COc1cccc(OCc2cc(C(=O)N(Cc3nccn3C)C(C)C)no2)c1,-27,-5%,·,·,·,-19%
CCOC(=O)CSc1nc2ccc(NC(=O)c3ccc(Cl)cc3)cc2s1,33,·,·,10%[46.1 µM],19%[46.1 µM],2%
Oc1ccccc1C1SC(c2ccccc2O)SC(c2ccccc2O)S1 (stereo unspecified),-34,?,·,?,?,-20%
Cn1nc(C(=O)Nc2cccc(C(F)(F)F)c2)c2ccccc2c1=O,69,6%,-2%,-17%,2%,-17%
CC1(C)OC(=O)C2=C(CC(CCc3ccccc3)OC2CCc2ccccc2)O1 (stereo unspecified),32,·,·,·,·,·
O=C(Nc1ccc(S(=O)(=O)N2CCOCC2)cc1)c1cccs1,5,5%,2%,-11%,?,1%
COc1ccccc1N1CCc2c(C)nc3c(OC)cccc3c21,·,?,10%,?,-14%,?
Fc1ccc(C(c2nnnn2Cc2cccs2)N2CCN(C3CCCCC3)CC2)cc1 (stereo unspecified),40,?,1%,22µM*!,-17%,-27%
CC(=O)N(Cc1ccc(F)cc1)C1=C(NCc2ccccc2)C(=O)c2ccccc2C1=O,·,5µM*,?,?,6.3µM*,35µM*
COc1cccc(C(=O)Nc2ccc3nc(SCC(=O)N4CCc5ccccc54)sc3c2)c1,43,·,·,-14%[46.1 µM],4%[46.1 µM],-12%
COC(=O)[C@@]1(Cc2ccc(OC)cc2)[C@H]2c3cc(C(=O)N(C)C)n(Cc4ccc(C)c(F)c4F)c3C[C@H]2CN1C(=O)c1ccccc1,·,·,-7%,·,·,·
O=C(O)C[C@H]1SC(=Nc2cccc(C(F)(F)F)c2)NC1=O,·,·,·,-22%[46.1 µM],·,·
COc1ccc(CN2CCN(S(=O)(=O)c3ccc(C)cc3)CC2)cc1Br,-8,32µM*,?,?,?,-15%
CCCN(C(=O)c1cc(S(=O)(=O)N2CCc3ccccc32)cn1C)c1ccc(OCC)cc1,-75*,·,·,·,17%[46.1 µM],-8%
